This is a sample that favours compounds with a hit; in the whole collection about 4.7% have one here.
TWEAK Fn14 block = TWEAK-Fn14 signaling inhibition. TWEAK-stimulated Fn14 reporter cells, luciferase luminescence, 8 h. inhibition, % at 10 µM. hit rate 2% among 360,000; in the data active = inhibition above about 50%
LMP1 NFkB inh = inhibitors of Epstein-Barr LMP1-induced NF-kappaB reporter; LMP1-induced NF-kappaB luciferase reporter cells, luminescence; hit rate 0.69% among 350,000; inhibition, % at 12.5 µM; AID 504558; in the data active = inhibition above about 41%; inconclusive = no clear call, values can overlap the other calls
HSF1 inh = HSF1 inhibition | activity change, negative = inhibition, % at 7.5 µM (by protocol) | hit rate 0.77% among 300,000 | NIH3T3-HGL HSE-luciferase, MG132-induced, luminescence 8 h; active compounds read low;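 active = more than half of replicate wells show activity change below -50%, luminescence cut by over half; inconclusive = some wells, but at most half, below -50%; inactive = no replicate well below -50%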;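 note: luciferase reports HSF-1 transcriptional activity via heat shock element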
TROY NFkB inh = inhibitors of TROY-dependent NF-kB signaling; AID 1347056; inhibition, % at 10 µM; hit rate 0.98% among 360,000; Q293 LMP1-TROYcd NF-kB luciferase reporter, 4 h;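 active = compounds whose plate-normalised and pattern-corrected inhibition of the luciferase reporter signal at the single screening dose is 50% or more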
HSF-1 act = increases HSF-1 driven luciferase reporter signal; activation, % at 9 µM; AID 504408; NIH3T3-HGL HSF-1 luciferase reporter, MG132, 8 h; 100% = twice DMSO control signal; hit rate 1.7% among 300,000;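 active = mean replicate activation of at least 50% with a set share of replicates each reaching 50%; inconclusive = only one of those two conditions met; inactive = mean below 50% and too few replicates reaching it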
HSP90 inh = inhibitors of HSP90 luciferase refolding in rabbit reticulocyte lysate. inhibition, % at 5.6 µM. hit rate 0.91% among 290,000. luciferase refolding luminescence, 3 h;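 active = inhibition above the screen-wide mean plus 3 SD, computed separately per campaign, cut at about 16% in these data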;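 note: inhibitors lower the luminescence because luciferase stays unfolded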
Each line names hits and unclear results; the compound was inactive in the other large screens.

NNC(=O)c1cn2ccccc2n1	none
CCC(c1nnnn1Cc1ccco1)N(Cc1cc2cc(C)cc(C)c2[nH]c1=O)CC1CCCO1 (stereo not given)	HSF-1 act 64
CC(=O)N1CCN(Cc2nc3cc(NC(=O)Cn4nc(C)c5ccccc5c4=O)ccc3n2C)CC1	none
CCOC(=O)c1cc2c(=O)n3ccccc3nc2n(C)c1=NC(=O)c1c(-c2c(F)cccc2Cl)noc1C	none (no result: HSP90 inh)
S=C(NCCNC(=S)Nc1ccccc1Cl)Nc1ccccc1Cl	none
Cc1onc(-c2ccccc2)c1C(=O)OCC(=O)Nc1ccc(OC(F)(F)F)cc1	TROY NFkB inh 52 (no result: HSF1 inh, HSF-1 act, HSP90 inh)
COCC(C)NC(=O)C1CC(=O)N(CCc2ccc(F)cc2)C1 (stereo not given)	none (no result: HSF1 inh, HSF-1 act, HSP90 inh)
CN(C)S(=O)(=O)c1ccc(C(=O)Nc2nnc(SCC(=O)NCC3CCCO3)s2)cc1 (stereo not given)	none
C#CCN(C[C@@H]1[C@@H](OC(=O)NCc2ccccc2F)[C@@H](OC(=O)NCc2ccccc2F)Cn2c(=O)n(CCCCCC)c(=O)n21)S(=O)(=O)c1ccc(C)cc1	none (no result: HSF1 inh, HSF-1 act, HSP90 inh)
O=C(Nc1nc(-c2ccco2)cs1)c1ccccc1	none
O=C(CC(Nc1ccccc1)C(=O)O)c1ccccc1 (stereo not given)	none (no result: HSP90 inh)
Fc1ccc(NC(=S)Nc2ccc(Br)cc2)cc1	none
COc1cc(NC2c3ccccc3C(=O)N2c2ccc(C)cn2)cc(OC)c1OC (stereo not given)	none
COc1ccc(-c2csc(NC(=O)C3CCN(c4ncnc5sc(C)c(C)c45)CC3)n2)cc1OC	TWEAK Fn14 block 102, TROY NFkB inh 70 (no result: HSP90 inh)
COc1ccc(C(=O)Nc2ccc3nc(N4CCOCC4)sc3c2)cc1OC	none (no result: HSF1 inh, HSF-1 act, HSP90 inh)
COc1ccc(N2CSC(=S)N(c3ccc(OC)cc3)C2)cc1	none (no result: HSF1 inh, HSF-1 act, HSP90 inh)
Cc1ccc(-c2[nH]ncc2/C=N/n2c(C)nc3ccccc3c2=O)cc1	HSF1 inh -52
Cc1ccc(C(=O)c2ccc(C)cc2)cc1	none
COc1ccc(CN2C(=NC(=O)CCC3CCCC3)SC3CS(=O)(=O)CC32)cc1 (stereo not given)	HSF1 inh -71
COc1ccc(-c2cnc3c(NC(C)=O)cc(-c4ccc(C(=O)N5CCOCC5)cc4)cn23)cc1OC	none (no result: LMP1 NFkB inh, HSF1 inh, HSF-1 act, HSP90 inh)
Cc1ccc(C(=O)COC(=O)c2cn3ccccc3n2)cc1	HSF-1 act 62
CC(=O)Nc1ccc(C(=O)N2CCCCC2c2cc(C(=O)NC(C)C)no2)cc1 (stereo not given)	none (no result: LMP1 NFkB inh, HSF1 inh, HSF-1 act, HSP90 inh)
CC(O)(c1ccc(F)c(F)c1)c1nc(-c2cc3ccccc3o2)cs1 (stereo not given)	none (no result: LMP1 NFkB inh, HSF1 inh, HSF-1 act, HSP90 inh)
Cn1c(=O)cc(OCCCC(=O)NC2CCCC2)c2ccccc21	HSF-1 act 56
CCCCCCCCCCn1c2c(c(=N)c3c1CCC3)CCC2	TWEAK Fn14 block 72, LMP1 NFkB inh inconclusive, TROY NFkB inh 57
O=S(=O)(CCc1nc2ccccc2[nH]1)c1ccc(Cl)cc1	HSF1 inh -88.6
c1ccc(N=NC2=NN(c3ccccc3)CS2)cc1	none (no result: HSF1 inh, HSF-1 act, HSP90 inh)
CC(C)(C)c1cc(NC(=O)CCSc2nnc3ccccn23)cc(C(C)(C)C)c1	HSF-1 act 54.3
O=C(c1[nH]ncc1-c1cccc(Br)c1)C1CO1 (stereo not given)	TWEAK Fn14 block 54
COc1ccccc1OCc1ccc(C(=O)NCc2cccnc2)o1	none
O=C(Nc1cccc2ccccc12)NC1Cc2ccccc2C1	TWEAK Fn14 block 89, TROY NFkB inh 57
O=C(CSc1nc2ccccc2[nH]1)Nc1ccccc1F	none
CC(=O)c1ccc(N=C2C(=O)Nc3ccccc32)cc1	HSF-1 act 62
COC(=O)N1CCCCC1c1cc(C(=O)NCc2cccnc2)no1 (stereo not given)	none (no result: LMP1 NFkB inh, HSF1 inh, HSF-1 act, HSP90 inh)
Cc1ccc(NC(=O)n2ncc3c(C)cccc32)cc1F	HSF-1 act 61
O=C(NCc1ccccc1)c1cc(C2CCCN(C(=O)c3ccccc3)C2)on1 (stereo not given)	none (no result: LMP1 NFkB inh, HSF1 inh, HSF-1 act, HSP90 inh)
O=c1cc(-c2ccc(Cl)cc2)oc(=O)[nH]1	none
Nc1nc(SCC(=O)c2cc3ccccc3o2)n[nH]1	none
CCOC(=O)NC(=O)COC(=O)CCCSc1nc2ccccc2s1	TWEAK Fn14 block 54.2
Cc1cc(C)c(C)c(S(=O)(=O)N2CCNC(=O)C2)c1C	none (no result: HSF1 inh, HSF-1 act, HSP90 inh)
COCCN(C(=O)COC(=O)C12CC3CC(CC(O)(C3)C1)C2)c1c(N)n(Cc2ccccc2)c(=O)[nH]c1=O	none (no result: HSF1 inh, HSF-1 act, HSP90 inh)
CNc1cc(-c2cccc(OC)c2F)nc2ccnn12	none (no result: LMP1 NFkB inh, HSF1 inh, HSF-1 act, HSP90 inh)
C=C(C(=O)c1ccccc1)C(C)CC(=O)c1ccccc1 (stereo not given)	TWEAK Fn14 block 63, HSF-1 act inconclusive
COC(=O)c1c(NC(=O)CSc2ncnc3ccccc23)sc(C)c1C	none (no result: HSP90 inh)
Cc1ccc(C(=O)CSc2nnc3c4ccccc4nc(C(C)(C)C)n23)cc1	TROY NFkB inh 51.9
Cc1ccc(NC(=O)Cn2nc(C)c3ccccc3c2=O)cc1	TWEAK Fn14 block 71.8 (no result: TROY NFkB inh)
CN(C)c1ccc(-c2csc(C(O)c3ccc(F)c(F)c3)n2)cc1 (stereo not given)	none (no result: LMP1 NFkB inh, HSF1 inh, HSF-1 act, HSP90 inh)
COc1ccc(NC(=O)C2(C)Cc3c(-c4cccc(NC(C)=O)c4)ccnc3O2)cn1 (stereo not given)	none (no result: LMP1 NFkB inh, HSF1 inh, HSF-1 act, HSP90 inh)
CN(NC1OC(=O)c2ccccc21)c1ncc(Cl)cc1C(F)(F)F (stereo not given)	HSF-1 act 66 (no result: LMP1 NFkB inh)
CCN(CC)C(=O)CSc1nc2ccc(NC(=O)CSc3nnc(COc4ccccc4C)n3C)cc2s1	none
O=C(CSCCS(=O)(=O)c1ccc(Cl)cc1)Nc1ccccc1	none
O=C(N1CCOCC1)C12CCC3CC(CC(C3)C1)C2	HSF1 inh -54
O=C(CSc1ncccc1-c1nc2ccccc2[nH]1)N1CCCCC1	TWEAK Fn14 block 58 (no result: HSF1 inh, HSF-1 act)
CCOC(=O)C1(CCOC)CCCCC1=O (stereo not given)	none (no result: HSF1 inh, HSF-1 act, HSP90 inh)
O=C(COc1ncnc2ccc(Br)cc12)Nc1ccc(N2CCOCC2)cc1	none
Cc1cccc(-c2cc(C(=O)Nc3ccc4c(c3)OCCO4)c3ccccc3n2)c1	TWEAK Fn14 block 55
CN1C2CCC1/C(=C\c1ccc(F)cc1)C(=O)/C2=C/c1ccc(F)cc1	TWEAK Fn14 block 64.6
COc1cc(/C=C(\C#N)c2ccccn2)ccc1OCc1ccccc1	none
CC(C)C[C@H](NC(=O)N1CCCCCC1)C(=O)O	HSF1 inh -51
Cc1c(C(=O)NCC2COc3ccccc3O2)oc2ccc(S(=O)(=O)N3CCOCC3)cc12 (stereo not given)	TWEAK Fn14 block 57
CN(Cc1cn(Cc2cccc(C(F)(F)F)c2)nn1)C1CN(Cc2cn(Cc3cccc(C(F)(F)F)c3)nn2)S(=O)(=O)C1 (stereo not given)	none (no result: LMP1 NFkB inh, HSF1 inh, HSF-1 act, HSP90 inh)
O=C(O)c1cc(-c2ccc3c(c2)OCO3)nc2ccccc12	none
O=C(/C=C/c1ccccc1)c1ccccc1	none
